Assay results taken from the supplement of paper PMC7595190.
A number with no mark means an inactive call.

How the values were obtained:
Experiment in all cases: CellTox Green cytotoxicity fluorescence relative to DMSO vehicle (fold of vehicle RFU); higher = more cell death (loss of membrane integrity), active = 2 or more
[1] = test system: CMK
Summary of the method: (§1)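 MV4-11, CMK and Kasumi-1 cells were seeded at 4.0 × 10^4 cells per well in 96-well black optical-bottom plates, with CellTox Green reagent added at seeding. Single compounds from the Selleckchem apoptosis library, diluted in DMSO, were added at final 0.01, 0.1 and 1 µM (vehicle 0.1% DMSO), then incubated at 37 °C, 5% CO2 and read at 24, 48 and 72 h (Ex 485 nm, Em 520 nm). Cytotoxicity, reflecting loss of membrane integrity, is fluorescence expressed as fold of the DMSO vehicle.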

[2] = test system: Kasumi-1
Summary of the method: as §1

[3] = test system: MV4-11
Summary of the method: as §1

| Structure (SMILES) | CellTox Green cytotoxicity fluorescence ([1]; 0.01 µM, 24 h) | CellTox Green cytotoxicity fluorescence ([1]; 0.01 µM, 48 h) | CellTox Green cytotoxicity fluorescence ([1]; 0.01 µM, 72 h) | CellTox Green cytotoxicity fluorescence ([1]; 0.1 µM, 24 h) | CellTox Green cytotoxicity fluorescence ([1]; 0.1 µM, 48 h) | CellTox Green cytotoxicity fluorescence ([1]; 0.1 µM, 72 h) | CellTox Green cytotoxicity fluorescence ([1]; 1 µM, 24 h) | CellTox Green cytotoxicity fluorescence ([1]; 1 µM, 48 h) | CellTox Green cytotoxicity fluorescence ([1]; 1 µM, 72 h) | CellTox Green cytotoxicity fluorescence ([2]; 0.01 µM, 24 h) | CellTox Green cytotoxicity fluorescence ([2]; 0.01 µM, 48 h) | CellTox Green cytotoxicity fluorescence ([2]; 0.01 µM, 72 h) | CellTox Green cytotoxicity fluorescence ([2]; 0.1 µM, 24 h) | CellTox Green cytotoxicity fluorescence ([2]; 0.1 µM, 48 h) | CellTox Green cytotoxicity fluorescence ([2]; 0.1 µM, 72 h) | CellTox Green cytotoxicity fluorescence ([2]; 1 µM, 24 h) | CellTox Green cytotoxicity fluorescence ([2]; 1 µM, 48 h) | CellTox Green cytotoxicity fluorescence ([2]; 1 µM, 72 h) | CellTox Green cytotoxicity fluorescence ([3]; 0.01 µM, 24 h) | CellTox Green cytotoxicity fluorescence ([3]; 0.01 µM, 48 h) | CellTox Green cytotoxicity fluorescence ([3]; 0.01 µM, 72 h) | CellTox Green cytotoxicity fluorescence ([3]; 0.1 µM, 24 h) | CellTox Green cytotoxicity fluorescence ([3]; 0.1 µM, 48 h) | CellTox Green cytotoxicity fluorescence ([3]; 0.1 µM, 72 h) | CellTox Green cytotoxicity fluorescence ([3]; 1 µM, 24 h) | CellTox Green cytotoxicity fluorescence ([3]; 1 µM, 48 h) | CellTox Green cytotoxicity fluorescence ([3]; 1 µM, 72 h) |
| --- | --- | --- | --- | --- | --- | --- | --- | --- | --- | --- | --- | --- | --- | --- | --- | --- | --- | --- | --- | --- | --- | --- | --- | --- | --- | --- | --- |
| C=CC(=O)N1CC(=Cc2ccc([N+](=O)[O-])cc2)C(=O)C(=Cc2ccc([N+](=O)[O-])cc2)C1 | 0.921 | 0.908 | 0.929 | 1.13 | 1.16 | 1.07 | 2.14 (active) | 3.36 (active) | 2.48 (active) | 1.01 | 0.937 | 0.951 | 1.01 | 1.05 | 1.04 | 1.25 | 1.78 | 1.95 | 0.967 | 0.965 | 0.983 | 1.11 | 1.66 | 1.78 | 1.68 | 2.12 (active) | 1.92 |
| CC(=O)O/N=C1/C(c2c(O)[nH]c3cc(Br)ccc23)=Nc2ccccc21 [BIO-acetoxime] | 1.02 | 0.999 | 0.97 | 0.981 | 0.97 | 0.981 | 0.973 | 0.945 | 1.12 | 1.05 | 1.05 | 1.04 | 1.02 | 1.04 | 1.04 | 0.974 | 1.07 | 1.11 | – | – | – | – | – | – | – | – | – |
| CCCCC(C=O)NC(=O)C(CC(C)C)NC(=O)C(CC(C)C)NC(C)=O (stereo unspecified) | 0.991 | 0.967 | 0.962 | 0.984 | 0.984 | 1.01 | 2.35 (active) | 3.65 (active) | 2.82 (active) | 1.01 | 0.993 | 0.999 | 1.01 | 1 | 1 | 1.03 | 1.11 | 1.16 | 0.985 | 1.01 | 1.01 | 1.01 | 1.02 | 1.01 | 1.16 | 2.16 (active) | 2.42 (active) |
| O=C1CCC(N2C(=O)c3ccccc3C2=O)C(=O)N1 (stereo unspecified) [Thalidomide] | 0.979 | 0.985 | 0.989 | 0.945 | 0.95 | 0.986 | 0.982 | 0.962 | 1.19 | 0.98 | 0.96 | 0.95 | 0.938 | 0.934 | 0.908 | 0.972 | 0.981 | 0.997 | – | – | – | – | – | – | – | – | – |
| FC(F)(F)c1ccc(CNc2ccc(Cc3c[nH]c4ncc(Cl)cc34)cn2)cn1 [Pexidartinib] | 1.01 | 1 | 0.979 | 0.99 | 1 | 0.967 | 0.964 | 0.989 | 0.967 | 0.99 | 0.998 | 0.956 | 1 | 1 | 1.03 | 1.04 | 1.12 | 1.2 | – | – | – | – | – | – | – | – | – |
| CC(C)CC(NC(=O)C(Cc1ccccc1)CC(O)C(Cc1ccccc1)NC(=O)OC(C)(C)C)C(=O)NC(Cc1ccccc1)C(N)=O (stereo unspecified) | 1 | 1 | 1.03 | 0.943 | 0.922 | 0.899 | 0.947 | 0.949 | 0.919 | 0.952 | 0.963 | 0.962 | 0.943 | 0.974 | 0.946 | 0.912 | 0.993 | 1 | 0.952 | 0.964 | 0.968 | 0.937 | 0.952 | 0.944 | 0.919 | 0.947 | 0.967 |
| Nc1cccc2c1CN(C1CCC(=O)NC1=O)C2=O (stereo unspecified) [Lenalidomide] | 0.938 | 0.942 | 0.905 | 0.932 | 0.929 | 0.898 | 0.948 | 0.969 | 0.783 | 0.986 | 0.897 | 0.88 | 0.951 | 0.933 | 0.915 | 0.986 | 1 | 0.982 | 0.939 | 0.942 | 0.935 | 0.943 | 0.929 | 0.915 | 0.952 | 0.958 | 0.944 |
| COCC[n+]1c2c(n(Cc3cnccn3)c1C)C(=O)c1ccccc1C2=O [Sepantronium Bromide] | 0.916 | 0.91 | 0.922 | 0.955 | 1.02 | 0.927 | 1.06 | 1.53 | 1.41 | 1.02 | 1.03 | 1.11 | 1.08 | 1.41 | 1.57 | 1.5 | 2.08 (active) | 2.15 (active) | – | – | – | – | – | – | – | – | – |
| COc1cc(C(=O)N2CCC(N3CCN(C)CC3)CC2)ccc1Nc1ncc2c(n1)N(C)c1ccccc1C(=O)N2C | 0.941 | 0.923 | 0.891 | 0.97 | 0.967 | 0.941 | 1.16 | 1.89 | 1.71 | 1.05 | 1.01 | 1.01 | 0.99 | 0.983 | 1 | 1.03 | 1.33 | 1.61 | 1.02 | 1.01 | 1.02 | 1.02 | 1.03 | 1.08 | 1.02 | 1.29 | 1.62 |
| Cc1c(C(=O)Nc2ccc(Oc3ccnc4[nH]cc(-c5ccccc5)c34)c(F)c2)c(=O)n(-c2ccc(F)cc2)n1C | 1.01 | 1.02 | 1.1 | 0.997 | 1.02 | 1.01 | 0.945 | 0.956 | 1.02 | 1.01 | 1.02 | 0.998 | – | – | – | 0.84 | 0.814 | 0.805 | – | – | – | – | – | – | – | – | – |
| N#CC(=Cc1ccc(-c2cc(Cl)ccc2Cl)o1)C(=O)Nc1cccc2ncccc12 | 0.949 | 0.938 | 0.947 | 0.993 | 0.99 | 0.992 | 1 | 1.05 | 1.03 | 1 | 0.958 | 0.958 | 0.998 | 0.979 | 0.979 | 0.939 | 0.916 | 0.917 | – | – | – | – | – | – | – | – | – |
| COc1cccc(-n2c(=O)[nH]c3cc(Cl)n(-c4ccc(-c5cccc(OC)c5O)cc4)c3c2=O)c1 | 0.99 | 0.943 | 1.27 | 0.996 | 0.985 | 0.962 | 0.95 | 0.915 | 0.832 | 0.97 | 0.973 | 1.13 | 0.99 | 0.989 | 0.991 | 0.947 | 0.91 | 0.877 | 0.975 | 0.924 | – | 0.975 | 0.966 | 0.959 | 1.01 | 1 | 1 |
| CN(C)CC[C@H](CSc1ccccc1)Nc1ccc(S(=O)(=O)NC(=O)c2ccc(N3CCN(Cc4ccccc4-c4ccc(Cl)cc4)CC3)cc2)cc1[N+](=O)[O-] | 0.932 | 0.938 | 0.907 | 0.982 | 0.992 | 1.02 | 1.48 | 1.67 | 1.52 | 1.07 | 1.11 | 1.18 | 1.17 | 1.49 | 1.66 | 1.44 | 1.81 | 1.84 | 0.961 | 1.15 | 1.31 | 1.08 | 1.59 | 1.88 | 1.27 | 2.34 (active) | 2.59 (active) |
| CC[C@@]1(O)C(=O)OCc2c1cc1n(c2=O)Cc2cc3cc(O)ccc3nc2-1 [(S)-10-Hydroxycamptothecin] | 0.964 | 1.06 | 1.19 | 1.56 | 2.2 (active) | 2.02 (active) | 0.988 | 1.01 | 0.878 | 0.962 | 0.972 | 0.997 | 0.972 | 1.07 | 1.27 | 0.98 | 1.23 | 1.59 | – | – | – | – | – | – | – | – | – |
